Results taken from PubChem BioAssay AID651551 (Sanford-Burnham Center for Chemical Genomics, 2012).

What follows are compounds tested against PEG-3 (UniProt Q6IN02) (assay: GAPDH versus PEG-3 reporter suppression – cell-based, luminescence, counter-screen for PEG-3 promoter inhibitor project, SAR follow-up (AID 651551)). Conditions: HeLa PEG-Prom / GAPDH luciferase reporter, 6 or 24 h, run 3, 6 h; at 99 µM (top of the series).

Q: Which inhibition % (higher = more inhibition) does the source give for `COCCCNC(=O)c1ccc(Cn2c(=O)c3ccccc3n(Cc3ccccc3C#N)c2=O)cc1` here?
A: 12.9%

Q: Which inhibition % (higher = more inhibition) does the source give for `Cc1cc(NC(=O)c2ccccc2C(F)(F)F)n(-c2nc3ccccc3[nH]2)n1` here?
A: 83.9%

Q: For `O=C(Nc1nccs1)c1nn(-c2ccccc2)c(=O)c2ccccc12`, which inhibition % (higher = more inhibition) is on record?
A: 29.3%

Q: Which inhibition % (higher = more inhibition) does the source give for `CCn1nc(C(=O)Nc2nc(-c3ccccn3)cs2)c2ccccc2c1=O` here?
A: 39.7%

Q: Which inhibition % (higher = more inhibition) does the source give for `Cc1nc(NC(=O)c2ccccc2)sc1-c1csc(Nc2ccccc2)n1` here?
A: 27%

Q: For `CCn1cc(C(=O)NCc2ccco2)c(=O)c2cc(S(=O)(=O)N3CCCC3)ccc21`, which inhibition % (higher = more inhibition) is on record?
A: 15.2%

Q: Which inhibition % (higher = more inhibition) does the source give for `Cc1cc(NC(=O)c2ccccc2)n(-c2nc3ccccc3[nH]2)n1` here?
A: 76.2%

Q: For `O=C(Nc1nc(-c2ccccc2)cs1)c1nn(-c2ccccc2)c(=O)c2ccccc12`, which inhibition % (higher = more inhibition) is on record?
A: 11.7%

Q: Which inhibition % (higher = more inhibition) does the source give for `COc1ccccc1Nc1nc(-c2sc(NC(=O)c3ccco3)nc2C)cs1` here?
A: 15.2%

Q: Which inhibition % (higher = more inhibition) does the source give for `CCCn1nc(C(=O)Nc2nc(-c3ccncc3)cs2)c2ccccc2c1=O` here?
A: 24.5%

Q: How did the inhibition % (higher = more inhibition) turn out when `Cc1cc(NC(=O)c2ccccc2C)n(-c2nc3ccccc3[nH]2)n1` was run?
A: 53.8%

Q: With `Cc1cc(NC(=O)c2cccc(C)c2C)n(-c2nc3ccccc3[nH]2)n1` as the compound, how does the inhibition % (higher = more inhibition) read?
A: 61.3%

Q: `Cc1nc(NC(=O)c2ccccc2)sc1-c1csc(Nc2cccc(Cl)c2C)n1` was tested. Which inhibition % (higher = more inhibition) did it give?
A: 49.3%

Q: How did the inhibition % (higher = more inhibition) turn out when `COc1ccc(-n2nc(C(=O)NCC(=O)Nc3ccc(OC)c(OC)c3)c3ccccc3c2=O)cc1` was run?
A: 27%

Q: `COc1ccc(Cl)cc1Nc1nc(-c2sc(NC(=O)c3ccccc3)nc2C)cs1` was tested. Which inhibition % (higher = more inhibition) did it give?
A: 64.3%

Q: With `Cc1nc(NC(=O)c2ccccc2)sc1-c1csc(Nc2ccccc2Cl)n1` as the compound, how does the inhibition % (higher = more inhibition) read?
A: 19.9%

Q: For `Cc1ccc(Cl)cc1Nc1nc(-c2sc(NC(=O)c3ccco3)nc2C)cs1`, which inhibition % (higher = more inhibition) is on record?
A: 50.8%

Q: Which inhibition % (higher = more inhibition) does the source give for `CCCn1nc(C(=O)Nc2nc3ccccc3s2)c2ccccc2c1=O` here?
A: 36.4%

Q: How did the inhibition % (higher = more inhibition) turn out when `COc1ccc(-n2nc(C(=O)NCC(=O)Nc3cccc(OC)c3)c3ccccc3c2=O)cc1` was run?
A: -17.6%

Q: Which inhibition % (higher = more inhibition) does the source give for `COc1ccc(-n2nc(C(=O)NCC(=O)Nc3cc(OC)c(OC)c(OC)c3)c3ccccc3c2=O)cc1OC` here?
A: 9.38%

Q: How did the inhibition % (higher = more inhibition) turn out when `CCCn1nc(C(=O)Nc2nc(-c3ccccn3)cs2)c2ccccc2c1=O` was run?
A: 34.4%

Q: For `Cc1cc(NC(=O)c2ccccc2)n(-c2nc3ccccc3n2C)n1`, which inhibition % (higher = more inhibition) is on record?
A: 40.4%

Q: For `O=C(Nc1nc2ccccc2s1)c1nn(-c2ccccc2)c(=O)c2ccccc12`, which inhibition % (higher = more inhibition) is on record?
A: -12.9%
